Measured values reported in PubChem BioAssay (NCATS).
Values joined by “and” are separate entries in the source; they are usually repeats but may differ in a detail not shown here. Identical values can stand only once. Unmarked numbers belong to inactive results. Inconclusive results are not listed. A call without a number means that no potency is given here. Active and inactive are the calls of the source. Unless noted, calls come from the whole dose curve; as a rule, active = well fitted curve in the direction sought with a large enough effect; inconclusive = small, poorly fitted or top-dose-only effect, or another doubt; inactive = no such curve, though single readings can be large; an effect the other way counts as inactive or inconclusive.

Assays:
[1] = molecular target: Voltage-gated inwardly rectifying potassium channel KCNH2 (Homo sapiens) (UniProt Q12809); assay: qHTS Assay for Small Molecule Inhibitors of the Human hERG Channel Activity (AID 588834);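 note: lower thallium flux fluorescence means stronger hERG block; nearly all actives have a fitted effect of over 50% in size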; note: potency is the fitted concentration of half-maximal effect
Outline: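 Cells were infected with hERG-BacMam virus for 4 hrs at room temperature, grown overnight, then seeded at 2000/well. After dye loading and roughly 10 min compound treatment, thallium influx was triggered and fluorescence recorded.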

[2] = Cell Viability - N2a (AID 540); settings: N2a mouse neuroblastoma cell viability; at 92.2 µM (top of the series); note: nearly all actives have a fitted effect of over 45% in size
Outline: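 CellTiter-Glo ATP luminescence, read 20 min after reagent at room temperature, reported viability following 40 h compound treatment at 37 °C. N2a mouse neuroblastoma cells seeded 1500/well; Hill equation gave AC50.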

[3] = Cellular Toxicity (caspase-3) H-4-II-E (AID 663);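 note: cells exposed to compound for 16 hr before readout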
Outline: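 Caspase 3/7 activation measured in H-4-II-E cells in complete culture medium after 16 hr treatment at 37 °C, using luciferase-coupled substrate readout; AC50 values come from Hill-equation fits of normalized concentration-response data.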

[4] = Cellular Toxicity (caspase-3) N2a (AID 665); settings: N2a cells, luminescence, normalized: DMSO 0%, 10 µM staurosporine 100%; at 92.2 µM (top of the series);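 note: compound exposure lasted 16 h at 37 °C before readout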
Outline: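 Caspase-3/7 activation measured as luminescence from Caspase-Glo reagent (1 h, room temperature) after 16 h compound exposure of mouse N2a cells. AC50 values from Hill-equation concentration-response, scaled between DMSO and 10 uM staurosporine.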

[5] = Cell Viability - LYMP1-002 - Assay at 16 hr (AID 948)
Outline: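 Acute cytotoxicity is scored as a concentration-dependent fall in intracellular ATP in a human lymphoblastoid line (LYMP1-002) after 16 hr compound exposure at 37 C, measured by luciferase luminescence.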

[6] = MultiTox-Fluor Cytotoxicity Assay - LYMP1-002 - Live Cells (AID 955)
Outline: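 After 16 h compound exposure at 37 C, live LYMP1-002 lymphoblastoid cells (2500/well) were quantified by cleavage of cell-permeant GF-AFC substrate, read at 405/510 nm after 60 min. Concentration-response fitted with Hill equation for AC50.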

[7] = MultiTox-Fluor Cytotoxicity Assay - LYMP1-003 - Dead Cells (AID 961); note: nearly all actives have a fitted effect of over 70% in size
Outline: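 LYMP1-003 lymphoblastoid, 2500 cells/well, 5 hr settle then 16 hr cpd at 37 C; MultiTox-Fluor reagent 60 min RT; Ex/Em 485/520 dead-cell signal; norm. DMSO = 0%, 15 uM tetraoctylammonium bromide = 100%; Hill AC50.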

[8] = MultiTox-Fluor Cytotoxicity Assay - LYMP1-003 - Live Cells (AID 962);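 note: cytotoxic hits lower the live-cell protease signal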
Outline: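 Live-cell protease activity (GF-AFC substrate, 405/510 nm, 60 min at room temperature) after 16 h, 37 C compound exposure of human lymphoblastoid LYMP1-003 cells; concentration-response fitted to the Hill equation for AC50.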

[9] = Cell Viability - LYMP2-003 (AID 965);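 note: cells exposed to compounds for 24 h before reading; nearly all actives have a fitted effect of over 50% in size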; note: potency is the fitted concentration of half-maximal effect
Outline: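 Acute cytotoxicity is scored as a concentration-dependent drop in intracellular ATP, measured by luciferase luminescence in human lymphoblastoid cells treated for 24 hours at 37 C. AC50 values derive from Hill-equation modelling.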

[10] = Cell Viability - LYMP2-015 (AID 971); note: nearly all actives have a fitted effect of over 55% in size; note: potency is the fitted concentration of half-maximal effect
Outline: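 Cytotoxicity readout: decrease in intracellular ATP (CellTiter-Glo luminescence) in 2500 LYMP2-015 lymphoblastoid cells/well after 24 h compound exposure at 37 C. Concentration-response data fitted with the standard Hill equation to give AC50.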

[11] = Cell Viability - LYMP2-025 (AID 976)
Outline: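 Cytotoxicity read as loss of intracellular ATP (luciferase luminescence) after 24 h compound treatment at 37 C. Uses LYMP2-025 lymphoblastoid cells in 1536-well format; Hill-equation modelling gives AC50; tetraoctylammonium bromide as positive control.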

[12] = Cell Viability - LYMP2-006 (AID 978);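 note: cells exposed to compound for 24 hours; nearly all actives have a fitted effect of over 60% in size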
Outline: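 Concentration-dependent loss of intracellular ATP in a human lymphoblastoid line after 24 hr treatment at 37 C was measured by CellTiter-Glo luminescence, with AC50 values obtained from standard Hill-equation modelling.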

[13] = Cell Viability - LYMP2-007 (AID 979);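 note: cells exposed to compound for 24 h before reading; nearly all actives have a fitted effect of over 60% in size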; note: potency is the fitted concentration of half-maximal effect
Outline: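 AC50 values come from Hill-equation fits of luminescent intracellular ATP (CellTiter-Glo, 30 min, room temperature) following 24 h compound exposure at 37 C. Cells: LYMP2-007 lymphoblastoid line, 2500 per well, in complete culture medium.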

[14] = Cell Viability - LYMP2-008 (AID 980); note: nearly all actives have a fitted effect of over 60% in size; note: potency is the fitted concentration of half-maximal effect
Outline: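 Cytotoxicity determined from ATP-dependent luciferase luminescence (CellTiter-Glo) following 24 h compound exposure of human lymphoblastoid LYMP2-008 cells at 37 C. Concentration-response data fitted to the Hill equation to give AC50.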

[15] = Cell Viability - LYMP2-026 (AID 989); note: nearly all actives have a fitted effect of over 50% in size
Outline: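 Cytotoxicity read as ATP-dependent luminescence (CellTiter-Glo, 30 min room temperature) after 24 h compound treatment at 37 C. LYMP2-026 lymphoblastoid line seeded at 2500 cells/well; AC50 derived by standard Hill equation.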

[16] = Cell Viability - LYMP1-002 - Assay at 24 hr (AID 993)
Outline: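 qHTS cytotoxicity at 24 h: CellTiter-Glo ATP luminescence in lymphoblastoid line LYMP1-002 incubated with compound at 37 °C. Concentration-response modeled with the Hill equation for AC50; tetraoctylammonium bromide served as positive control.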

[17] = Cell Viability - LYMP1-002 - Assay at 40 hr (AID 994); note: nearly all actives have a fitted effect of over 60% in size
Outline: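 Cytotoxicity was read as loss of cellular ATP (CellTiter-Glo luminescence) after 40 hr compound exposure at 37 C of 2500 LYMP1-002 lymphoblastoid cells per well. Concentration-response data were fitted with the standard Hill equation to give AC50.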

[18] = qHTS assay for small molecule agonists of the antioxidant response element (ARE) signaling pathway measured by Nrf2-dependant transcriptional activity (AID 720636; active = well fitted curve in the direction sought with a large enough effect in the repeat runs; an effect the other way counts as inactive or inconclusive)
Outline: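 Nrf2-dependent transcription read as ONE-Glo luciferase signal from ARE-luc HepG2 reporter cells after 16 hr compound treatment at 37 C, 5% CO2, in assay medium with 1% dialyzed FBS.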

[19] = qHTS assay for small molecule agonists of the antioxidant response element (ARE) signaling pathway measured by Nrf2-dependant transcriptional activity - cell viability counter screen (AID 720653; active = well fitted curve in the direction sought with a large enough effect in the repeat runs; an effect the other way counts as inactive or inconclusive); settings: ARE-bla HepG2 viability, CellTiter-Glo ATP luminescence, 16 h; active compounds read low
Outline: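 ARE-bla HepG2 cells (2,000/well) rested 5 hrs at 37C/5% CO2, then exposed to compounds in DMSO for 16 hrs. Viability was read in the same wells as intracellular ATP by luminescence, 30 min at room temperature after reagent addition.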

[20] = qHTS assay for cell viability of the p53RE-bla HCT-116 cell line (AID 743292); note: nearly all actives have a fitted effect of over 55% in size
Outline: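 ATP-based luminescent viability (CellTiter-Glo, 30 min RT) after 16 h compound treatment at 37 C of p53RE-bla HCT-116 cells, seeded at 4,000 cells/well and rested 5 h before dosing.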

Chain of Voltage-gated inwardly rectifying potassium channel KCNH2 (Homo sapiens) (Q12809 whole entry, looked up): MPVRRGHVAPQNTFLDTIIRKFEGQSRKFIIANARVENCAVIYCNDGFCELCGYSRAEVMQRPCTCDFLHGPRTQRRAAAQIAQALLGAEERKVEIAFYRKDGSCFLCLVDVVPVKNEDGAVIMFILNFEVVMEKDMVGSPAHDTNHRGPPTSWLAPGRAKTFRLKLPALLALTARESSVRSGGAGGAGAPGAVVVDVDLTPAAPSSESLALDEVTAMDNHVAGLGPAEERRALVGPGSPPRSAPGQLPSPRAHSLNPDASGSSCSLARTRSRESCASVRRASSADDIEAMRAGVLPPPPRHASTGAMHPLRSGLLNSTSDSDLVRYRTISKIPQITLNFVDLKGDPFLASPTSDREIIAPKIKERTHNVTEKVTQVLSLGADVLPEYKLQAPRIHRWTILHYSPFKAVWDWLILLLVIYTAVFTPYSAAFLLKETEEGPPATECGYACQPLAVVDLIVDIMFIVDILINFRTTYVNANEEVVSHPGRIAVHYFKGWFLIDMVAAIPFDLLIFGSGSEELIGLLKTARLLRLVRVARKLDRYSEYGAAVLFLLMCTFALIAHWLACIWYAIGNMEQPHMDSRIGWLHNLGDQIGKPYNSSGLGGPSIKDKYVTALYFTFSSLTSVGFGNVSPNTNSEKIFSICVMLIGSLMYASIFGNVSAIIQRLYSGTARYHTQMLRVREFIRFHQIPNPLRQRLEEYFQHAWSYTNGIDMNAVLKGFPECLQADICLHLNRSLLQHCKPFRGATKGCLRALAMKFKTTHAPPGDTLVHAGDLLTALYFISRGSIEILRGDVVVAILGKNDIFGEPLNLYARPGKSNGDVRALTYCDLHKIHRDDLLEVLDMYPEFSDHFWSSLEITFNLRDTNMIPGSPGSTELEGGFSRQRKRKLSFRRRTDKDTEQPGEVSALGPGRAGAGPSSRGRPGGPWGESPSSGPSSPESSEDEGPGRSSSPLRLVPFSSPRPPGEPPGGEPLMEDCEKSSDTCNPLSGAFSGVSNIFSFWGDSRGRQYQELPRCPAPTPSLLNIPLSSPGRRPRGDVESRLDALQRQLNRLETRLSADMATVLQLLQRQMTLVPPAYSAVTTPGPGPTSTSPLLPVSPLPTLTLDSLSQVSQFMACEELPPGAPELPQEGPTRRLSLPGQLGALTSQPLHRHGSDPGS

Compound | Potency [1] | activity change, negative = cytotoxicity [2] | outcome [3] | caspase-3 activation [4] | Potency [5] | outcome [6] | Potency [7] | Potency [8] | Potency [9] | Potency [10] | Potency [11] | Potency [12] | Potency [13] | Potency [14] | Potency [15] | Potency [16] | Potency [17] | outcome [18] | max response [19] | Potency [20]
CN1C[C@H](C(=O)N[C@]2(C)O[C@@]3(O)C4CCCN4C(=O)[C@H](Cc4ccccc4)N3C2=O)C[C@@H]2c3cccc4[nH]cc(c34)C[C@H]21 (some centres undefined) | 11.2 µM (active) | – | – | – | – | – | – | – | – | – | – | – | – | – | – | – | – | – | – | –
COC1=CC(=O)O[C@@H](/C=C/c2ccc3c(c2)OCO3)C1 | inactive | -10.4% | inactive | -17.2% | inactive | inactive | inactive | inactive | inactive | inactive | inactive | inactive | inactive | inactive | inactive | inactive | inactive | inactive | -10.1% | inactive
C[C@]12CC[C@H]3[C@@H](CCC4=CC(=O)CC[C@@]43C)[C@@H]1CC[C@@H]2O | – | -5.73% | inactive | 3.16% | inactive | inactive | inactive | inactive | inactive | inactive | inactive | inactive | inactive | inactive | inactive | inactive | inactive | inactive | -2.92% | inactive
c1ccc(-c2ccccc2)cc1 | 44.7 µM (active) | -4.83% | inactive | -1.9% | inactive | inactive | inactive | inactive | inactive | inactive | inactive | inactive | inactive | inactive | inactive | inactive | inactive | inactive | -4.39% and -5.27% | inactive
c1ccc(OP(Oc2ccccc2)Oc2ccccc2)cc1 | inactive | 6.82% | inactive | 0.755% | inactive | inactive | inactive | inactive | inactive | inactive | inactive | inactive | inactive | inactive | inactive | inactive | inactive | inactive | 3.55% and -14.3% | inactive
CCCCOCCOP(=O)(OCCOCCCC)OCCOCCCC | – | -1.66% | inactive | -1.18% | inactive | inactive | inactive | inactive | inactive | inactive | inactive | inactive | inactive | inactive | inactive | inactive | inactive | inactive | -2.06% and 1.41% | inactive
Brc1ccc(Oc2cc(Br)c(Br)cc2Br)c(Br)c1 | inactive | -86.7% (active) and -80.4% (active) | inactive | 12.3% and 4.39% | inactive | inactive | inactive | inactive | inactive | inactive | inactive | inactive | inactive | inactive | inactive | inactive | inactive | inactive | -1.22% and 3.3% and -21% | inactive
COc1ccc(N)cc1 | inactive | -29.2% and -31.3% | inactive | 1.03% and -0.467% | inactive | inactive | inactive | inactive | inactive | inactive | inactive | inactive | inactive | inactive | inactive | inactive | inactive | inactive | 6.52% and -14.8% | inactive
CC(=O)[O-].CC(=O)[O-].O.O.O.[Pb+2] | inactive | 13.3% and 9.03% | inactive | 0.731% and -2.95% | inactive | inactive | inactive | inactive | inactive | inactive | inactive | inactive | inactive | inactive | inactive | inactive | inactive | inactive | -9.67% and 5.41% | inactive
CC(Cl)Cl | inactive | -11.1% | inactive | -4.66% | inactive | inactive | inactive | inactive | inactive | inactive | inactive | inactive | inactive | inactive | inactive | inactive | inactive | inactive | -2.99% | inactive
CN=C=S | inactive | -7.58% | inactive | 2.61% | inactive | inactive | inactive | inactive | inactive | inactive | inactive | inactive | inactive | inactive | inactive | inactive | inactive | inactive | 4% and -4.66% | inactive
OCC(Br)CBr (centres undefined) | inactive | -8.1% | inactive | -2.35% | inactive | inactive | inactive | inactive | inactive | inactive | inactive | inactive | inactive | inactive | inactive | inactive | inactive | inactive | -0.194% | inactive
CC(C)(OO)c1ccccc1 | inactive | 3.56% | inactive | -2.62% | inactive | inactive | inactive | inactive | 50.1 µM (active) | 39.8 µM (active) | inactive | inactive | 31.6 µM (active) | 39.8 µM (active) | inactive | inactive | inactive | inactive | -8.73% and -2.9% | inactive
CC(C)(C)OO | inactive | 1.33% and -10.7% | inactive | -2.06% and -1.93% | inactive | inactive | inactive | inactive | inactive | inactive | inactive | inactive | inactive | inactive | inactive | inactive | inactive | inactive | 15% and -27.6% | inactive
Cc1cccc(C#N)c1 | inactive | -2.18% | inactive | -2.05% | inactive | inactive | inactive | inactive | inactive | inactive | inactive | inactive | inactive | inactive | inactive | inactive | inactive | inactive | -8.19% | inactive
O=C=NC1CCCCC1 | inactive | -6.26% and 7.73% | inactive | 0.146% and -1.42% | inactive | inactive | inactive | inactive | inactive | inactive | inactive | inactive | inactive | inactive | inactive | inactive | inactive | inactive | 3.13% and -2.08% | inactive
C=CC(C)=O | inactive | 3.67% | inactive | 0.266% | inactive | inactive | inactive | inactive | inactive | inactive | inactive | inactive | inactive | inactive | inactive | inactive | inactive | inactive | 0.624% | inactive
